The panel holds about 79,000 compounds, 15% with a hit somewhere; the sample as a whole holds those more often. Values without a mark were called inactive. Active and inactive are the calls of the source. Rule as the data show it: active = growth inhibition above about 70%; inactive = the rest.
Assays:
[1] = NCI Yeast Anticancer Drug Screen. Data for the wt1 strain (AID 149);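 also: 0% = growth of vehicle-treated wt1 cultures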; conditions: S. cerevisiae wt1 strain (SPY 50644) growth inhibition, active compounds read high
In short: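 Yeast wt1 strain exposed to compounds; growth inhibition measured relative to vehicle-treated controls.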

[2] = NCI Yeast Anticancer Drug Screen. Data for the rad50EPP+ strain (AID 151);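 also: 0% = growth of vehicle-treated control cultures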; conditions: S. cerevisiae rad50 mutant strain, active compounds read high
In short: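 One strain with a rad50 alteration (rad50EPP+) was compound-treated, its growth then compared to that of vehicle controls.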

[3] = NCI Yeast Anticancer Drug Screen. Data for the mgt1 strain (AID 153); conditions: S. cerevisiae mgt1 mutant growth inhibition, active compounds read high
In short: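 After exposure of the mgt1 yeast mutant to compound, growth was measured and reported as inhibition compared with vehicle controls.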

[4] = NCI Yeast Anticancer Drug Screen. Data for the rad50 strain (AID 155);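 also: 0% = growth of vehicle-only cultures of the same strain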; conditions: S. cerevisiae rad50 strain growth inhibition, active compounds read high
In short: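 Yeast carrying a defined DNA repair defect were exposed to test compounds, and growth was compared with vehicle-treated controls to give percent inhibition.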

[5] = NCI Yeast Anticancer Drug Screen. Data for the mec2-1 strain (AID 157); conditions: S. cerevisiae mec2-1 strain, active compounds read high
In short: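 Test agents were screened against the mec2-1 yeast strain, with defined DNA repair or cell cycle alteration. Growth was scored as inhibition against vehicle-only controls.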

[6] = NCI Yeast Anticancer Drug Screen. Data for the rad14 strain (AID 159);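 also: 0% = growth of vehicle-treated control cultures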; conditions: S. cerevisiae rad14 strain growth inhibition, active compounds read high
In short: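 Yeast cells carrying a defined DNA-repair defect were exposed to compounds, and growth inhibition was calculated relative to vehicle-treated control cultures.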

[7] = NCI Yeast Anticancer Drug Screen. Data for the sgs1 mgt1 strain (AID 161);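 also: 0% = growth of cultures given vehicle only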; conditions: S. cerevisiae sgs1 mgt1 strain, active compounds read high
In short: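 Test agents were incubated with a DNA-repair-mutant yeast strain. Growth was then read and compared against vehicle-treated controls.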

[8] = NCI Yeast Anticancer Drug Screen. Data for the CLN2oe strain (AID 163);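 also: 0% = growth of vehicle-only control cultures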; conditions: S. cerevisiae CLN2oe strain, active compounds read high
In short: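 Here, growth inhibition in a cell-cycle-altered yeast strain after compound exposure was quantified against vehicle control growth.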

[9] = NCI Yeast Anticancer Drug Screen. Data for the cln2 rad14 strain (AID 165);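 also: 0% = growth equal to vehicle treated cultures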; conditions: S. cerevisiae cln2 rad14 strain, active compounds read high
In short: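 Growth of compound-exposed yeast (cln2 rad14 genotype) measured and expressed as inhibition relative to vehicle.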

[10] = NCI Yeast Anticancer Drug Screen. Data for the bub3 strain (AID 167); conditions: S. cerevisiae bub3 mutant strain, active compounds read high
In short: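 Compounds were applied to a genetically altered yeast strain carrying a cell-cycle control defect. Growth inhibition was scored against vehicle-treated controls.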

[11] = NCI Yeast Anticancer Drug Screen. Data for the wt2 strain (AID 169);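 also: 0% = growth of vehicle-treated yeast cultures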; conditions: S. cerevisiae wt2 strain growth inhibition, active compounds read high
In short: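 Genetically defined yeast strains from a DNA-repair/cell-cycle panel were used. Compound-exposed yeast growth was measured, and the inhibition was calculated relative to vehicle treatment.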

[12] = NCI Yeast Anticancer Drug Screen. Data for the mlh1 strain (AID 171);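 also: 0% = growth of vehicle-treated control cultures of the same strain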; conditions: S. cerevisiae mlh1 strain growth inhibition, active compounds read high
In short: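 Here the genetically defined yeast mutant is grown with each compound, and the extent to which its growth falls below that of vehicle-exposed cells is reported.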

[13] = NCI Yeast Anticancer Drug Screen. Data for the sgs1 strain (AID 173);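 also: 0% = growth of vehicle-only control cultures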; conditions: S. cerevisiae sgs1 mutant, active compounds read high
In short: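 Relative growth inhibition, referenced to vehicle, was determined in a yeast strain with a defined alteration affecting DNA damage repair or cell cycle control after compound exposure.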

[14] = NCI Yeast Anticancer Drug Screen. Data for the mlh1 rad18 strain (AID 175); conditions: S. cerevisiae mlh1 rad18 strain growth inhibition, active compounds read high
In short: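 In this whole-cell yeast screen, a strain with altered DNA damage repair is challenged with compound, and its growth is measured against matched vehicle-treated controls.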

[15] = NCI Yeast Anticancer Drug Screen. Data for the rad18 strain (AID 177); conditions: S. cerevisiae rad18 mutant growth inhibition, active compounds read high
In short: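 Screen uses a yeast strain with a defined lesion in DNA damage repair; compound effect is read as loss of growth compared to untreated vehicle cultures.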

[16] = NCI Yeast Anticancer Drug Screen. Data for the rad52 strain (AID 147);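 also: 0% = growth of vehicle-treated control cultures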; conditions: S. cerevisiae rad52 mutant growth inhibition, active compounds read high
In short: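 Measured: yeast growth inhibition. System: strain with a defined DNA damage repair alteration. Reference: vehicle-treated control cultures.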

[17] = at 5.0 µM (retest, dose inferred, filed as 0.5)
[18] = at 50.0 µM (retest, dose inferred, filed as 5.0)

For `CC(CN(C)C)C(=O)/C=C/c1ccc(Cl)c(Cl)c1` (stereo unspecified), the growth inhibition ([1]; at 1.2 µM) was 4%, the growth inhibition ([1]; at 3.7 µM) was 6% and the growth inhibition ([1]; at 11.0 µM) was 9%. The growth inhibition ([1]; at 33.0 µM) was 24%, the growth inhibition ([1]; at 100.0 µM) was 85% (active) and the growth inhibition ([2]; at 1.2 µM) was 2%. For the same compound, the growth inhibition ([2]; at 3.7 µM) was 10%, the growth inhibition ([2]; at 11.0 µM) was 27% and the growth inhibition ([2]; at 33.0 µM) was 61%. The growth inhibition ([2]; at 100.0 µM) was 89% (active), the growth inhibition ([3]; at 1.2 µM) was 4% and the growth inhibition ([3]; at 3.7 µM) was 3%. The growth inhibition ([3]; at 11.0 µM) was 13%, the growth inhibition ([3]; at 33.0 µM) was 83% (active) and the growth inhibition ([3]; at 100.0 µM) was 98% (active). The growth inhibition ([4]; at 1.2 µM) was 0%, the growth inhibition ([4]; at 3.7 µM) was -3% and the growth inhibition [4, 17] was -9%. For the same compound, the growth inhibition ([4]; at 11.0 µM) was 20%, the growth inhibition ([4]; at 33.0 µM) was 66% and the growth inhibition [4, 18] was 3%. The growth inhibition ([4]; at 50.0 µM) was 99.2% (active), the growth inhibition ([4]; at 100.0 µM) was 95% (active) and the growth inhibition ([5]; at 1.2 µM) was 4%. It also gave a growth inhibition ([5]; at 3.7 µM) of 5%, a growth inhibition [5, 17] of 4% and a growth inhibition ([5]; at 11.0 µM) of 14%. The growth inhibition ([5]; at 33.0 µM) was 48%, the growth inhibition [5, 18] was -10% and the growth inhibition ([5]; at 50.0 µM) was 99.4% (active). For the same compound, the growth inhibition ([5]; at 100.0 µM) was 97% (active), the growth inhibition ([6]; at 1.2 µM) was 6% and the growth inhibition ([6]; at 3.7 µM) was 9%. For the same compound, the growth inhibition ([6]; at 11.0 µM) was 22%, the growth inhibition ([6]; at 33.0 µM) was 50% and the growth inhibition ([6]; at 100.0 µM) was 96% (active). For the same compound, the growth inhibition [7, 17] was -4%, the growth inhibition [7, 18] was 8% and the growth inhibition ([7]; at 50.0 µM) was 99.6% (active). The growth inhibition ([8]; at 1.2 µM) was 3%, the growth inhibition ([8]; at 3.7 µM) was 5% and the growth inhibition ([8]; at 11.0 µM) was 10%. The growth inhibition ([8]; at 33.0 µM) was 29%, the growth inhibition ([8]; at 100.0 µM) was 74% (active) and the growth inhibition [9, 17] was -3%. The growth inhibition [9, 18] was -7%, the growth inhibition ([9]; at 50.0 µM) was 97% (active) and the growth inhibition ([10]; at 1.2 µM) was 3%. The growth inhibition ([10]; at 3.7 µM) was 5%, the growth inhibition [10, 17] was -16% and the growth inhibition ([10]; at 11.0 µM) was 16%. For the same compound, the growth inhibition ([10]; at 33.0 µM) was 69%, the growth inhibition [10, 18] was 82% (active) and the growth inhibition ([10]; at 50.0 µM) was 99.2% (active). The growth inhibition ([10]; at 100.0 µM) was 97% (active), the growth inhibition ([11]; at 1.2 µM) was 2% and the growth inhibition ([11]; at 3.7 µM) was 6%. The growth inhibition ([11]; at 11.0 µM) was 14%, the growth inhibition ([11]; at 33.0 µM) was 70% (active) and the growth inhibition ([11]; at 100.0 µM) was 98% (active). For the same compound, the growth inhibition ([12]; at 1.2 µM) was 4%, the growth inhibition ([12]; at 3.7 µM) was 6% and the growth inhibition ([12]; at 11.0 µM) was 15%. The growth inhibition ([12]; at 33.0 µM) was 74% (active), the growth inhibition ([12]; at 100.0 µM) was 98% (active) and the growth inhibition ([13]; at 1.2 µM) was 4%. For the same compound, the growth inhibition ([13]; at 3.7 µM) was 9%, the growth inhibition ([13]; at 11.0 µM) was 25% and the growth inhibition ([13]; at 33.0 µM) was 84% (active). For the same compound, the growth inhibition ([13]; at 100.0 µM) was 98% (active), the growth inhibition [14, 17] was -7% and the growth inhibition [14, 18] was -21%. The growth inhibition ([14]; at 50.0 µM) was 99.2% (active), the growth inhibition ([15]; at 1.2 µM) was 5% and the growth inhibition ([15]; at 3.7 µM) was 15%. For the same compound, the growth inhibition ([15]; at 11.0 µM) was 40%, the growth inhibition ([15]; at 33.0 µM) was 84% (active) and the growth inhibition ([15]; at 100.0 µM) was 97% (active).

With `CN(CCOc1ccc(Cl)cc1)CCOc1ccc(Cl)cc1` the growth inhibition ([16]; at 1.2 µM) was 8%, the growth inhibition ([16]; at 3.7 µM) was 18% and the growth inhibition ([16]; at 11.0 µM) was 50%. For the same compound, the growth inhibition ([16]; at 33.0 µM) was 90% (active), the growth inhibition ([16]; at 100.0 µM) was 99% (active) and the growth inhibition ([3]; at 1.2 µM) was 3%. The growth inhibition ([3]; at 3.7 µM) was 13%, the growth inhibition ([3]; at 11.0 µM) was 57% and the growth inhibition ([3]; at 33.0 µM) was 98% (active). The growth inhibition ([3]; at 100.0 µM) was 99% (active), the growth inhibition ([4]; at 1.2 µM) was 11% and the growth inhibition ([4]; at 3.7 µM) was 17%. For the same compound, the growth inhibition [4, 17] was 13%, the growth inhibition ([4]; at 11.0 µM) was 51% and the growth inhibition ([4]; at 33.0 µM) was 97% (active). For the same compound, the growth inhibition [4, 18] was 97% (active), the growth inhibition ([4]; at 50.0 µM) was 99.2% (active) and the growth inhibition ([4]; at 100.0 µM) was 99% (active). It also gave a growth inhibition ([5]; at 1.2 µM) of 12%, a growth inhibition ([5]; at 3.7 µM) of 16% and a growth inhibition [5, 17] of 5%. The growth inhibition ([5]; at 11.0 µM) was 36%, the growth inhibition ([5]; at 33.0 µM) was 93% (active) and the growth inhibition [5, 18] was 99% (active). For the same compound, the growth inhibition ([5]; at 50.0 µM) was 99.5% (active), the growth inhibition ([5]; at 100.0 µM) was 99% (active) and the growth inhibition ([6]; at 1.2 µM) was 28%. For the same compound, the growth inhibition ([6]; at 3.7 µM) was 25%, the growth inhibition ([6]; at 11.0 µM) was 48% and the growth inhibition ([6]; at 33.0 µM) was 99% (active). The growth inhibition ([6]; at 100.0 µM) was 99% (active), the growth inhibition [7, 17] was 25% and the growth inhibition [7, 18] was 99% (active). For the same compound, the growth inhibition ([7]; at 50.0 µM) was 99.7% (active), the growth inhibition ([8]; at 1.2 µM) was 20% and the growth inhibition ([8]; at 3.7 µM) was 18%. The growth inhibition ([8]; at 11.0 µM) was 50%, the growth inhibition ([8]; at 33.0 µM) was 90% (active) and the growth inhibition ([8]; at 100.0 µM) was 99% (active). The growth inhibition [9, 17] was 11%, the growth inhibition [9, 18] was 97% (active) and the growth inhibition ([9]; at 50.0 µM) was 99.5% (active). The growth inhibition ([10]; at 1.2 µM) was 16%, the growth inhibition ([10]; at 3.7 µM) was 23% and the growth inhibition [10, 17] was 10%. The growth inhibition ([10]; at 11.0 µM) was 60%, the growth inhibition ([10]; at 33.0 µM) was 97% (active) and the growth inhibition [10, 18] was 98% (active). The growth inhibition ([10]; at 50.0 µM) was 99.6% (active), the growth inhibition ([10]; at 100.0 µM) was 97% (active) and the growth inhibition ([11]; at 1.2 µM) was 8%. The growth inhibition ([11]; at 3.7 µM) was 11%, the growth inhibition ([11]; at 11.0 µM) was 26% and the growth inhibition ([11]; at 33.0 µM) was 89% (active). The growth inhibition ([11]; at 100.0 µM) was 99% (active), the growth inhibition ([12]; at 1.2 µM) was 13% and the growth inhibition ([12]; at 3.7 µM) was 17%. The growth inhibition ([12]; at 11.0 µM) was 41%, the growth inhibition ([12]; at 33.0 µM) was 98% (active) and the growth inhibition ([12]; at 100.0 µM) was 99% (active). It also gave a growth inhibition ([13]; at 1.2 µM) of 18%, a growth inhibition ([13]; at 3.7 µM) of 23% and a growth inhibition ([13]; at 11.0 µM) of 48%. The growth inhibition ([13]; at 33.0 µM) was 98% (active), the growth inhibition ([13]; at 100.0 µM) was 99% (active) and the growth inhibition [14, 17] was 22%. For the same compound, the growth inhibition [14, 18] was 99% (active), the growth inhibition ([14]; at 50.0 µM) was 99.5% (active) and the growth inhibition ([15]; at 1.2 µM) was 14%. For the same compound, the growth inhibition ([15]; at 3.7 µM) was 11%, the growth inhibition ([15]; at 11.0 µM) was 23% and the growth inhibition ([15]; at 33.0 µM) was 80% (active). The growth inhibition ([15]; at 100.0 µM) was 99% (active).
